Source: the OligoGym collection

Each sequence was assayed against HLA-DRA (assay: pooled miR-30 sensor sort-seq; sequence = guide strand). Conditions: shRNA.
Also: reference of the scale not given here.

Sequence | sensor-assay potency score (higher = more potent)
TACCTCTGGAGGTACATTGGTG | -0.943
TCAAACATAAACTCGCCTGATT | -0.205
TAAACAATAAGTACACAAGAGA | -0.861
TAAACTCGCCTGATTGGTCAGG | -0.677
AAGTCAAACATAAACTCGCCTG | -0.837

The sequences below were run against HMGB2 in the same assay as above. Conditions: shRNA.

Sequence | sensor-assay potency score (higher = more potent)
TTTAGCTTAGCTGCTTTCTGTT | -0.377
TTTCTTCTTGTGCTCTTCCCGG | -1.12
TTCTGGTTCGTTCTTCTTCTTT | -0.774
TATCTTTGGCTGACTGCTCAGA | -0.772
TTTAGGAGCATTGGGGTCCTTT | -0.857
TTCTTCTTGTGCTCTTCCCGGC | -0.526
TTCTTCTTCTTTGAGCCTGTTG | -0.484
TTTGCAGACATGGTCTTCCATC | -0.617
TTTAGGAACATTCAACATCAGA | -0.879
TTAGCTTAGCTGCTTTCTGTTC | -0.873
TTCAAACTTCGACTTCTCCTTT | 0.655

These sequences were tested against HMGN1 in the same assay as above. Conditions: shRNA.

Sequence | sensor-assay potency score (higher = more potent)
TTGATAAAAATATTCCTCTGGA | 0.157
TTATCCTTCGCTGCTGCCTTTT | -1.55
TTTAGTTTCTTGGTTAGCCACT | -0.724
AAGATTTATCCTTCGCTGCTGC | -0.0749
TAGGATATAAAAACTAACCCCC | -0.107
TTAGCTGACAACCGCGCCGATC | -1.18
TACCAAAAAATAAACAACCAGC | -1.01
TTTAGCTGACAACCGCGCCGAT | -0.654
TAAGTCTTCTTTAGTTTCTTGG | 0.158
TTCGCTTCCACTTTTGCAGGAG | 0.413
TTCTTGGTTAGCCACTTCGGCC | -1.77
TTGGTTAGCCACTTCGGCCTGT | 0.684

These sequences were tested against HMOX1 in the same assay as above. Conditions: shRNA.

Sequence | sensor-assay potency score (higher = more potent)
AAACACAAGACACAACATCTTT | -0.747
TTGCGGTGCAGCTCTTCTGGGA | -0.856
TTGCACTTTGTTGCTGGCCCGC | -1.2
TCTTCTGGGAAGTAGACAGGGG | -0.217
TAGAGCTGCTTGAACTTGGTGG | 0.136
TCATGAACTCAGCATTCTCTGC | -0.85
TAGGGGATGACCTCCTGCCAGC | -1.69
TCTTCTATCACCCTCTGCCTGA | -0.665
TACAGCAACTGTCGCCACCAGA | -0.902
TTGAACTTGGTGGCACTGGCAA | -0.865
TTGAGCAGGAACGCAGTCTTGG | -0.286
TATAAAAACAACAGAACACAAC | -1.08
